# Experimental data taken from PubChem BioAssay.
# Activity calls are given as the source filed them.
# What was measured:
# [1] = small molecules captured by biotinylated probe aFSTL3 – biochemical, small-molecule microarray, fluorescence 635/667, stem cell growth factor project, primary screen (AID 1064); conditions: higher = more signal;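 note: measures binding of the biotinylated anti-FSTL3 antibody to printed compounds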
# [2] = binders from COS7 lysate, DM2A8 probe, primary screen, torsin A project, cell lysate, small-molecule microarray, fluorescence 635/667 (AID 1065); conditions: higher = more signal, COS7 lysate expressing mutant human TOR1A
# [3] = small molecules captured by biotinylated probe aFGF2 – biochemical, small-molecule microarray, fluorescence 635/667, stem cell growth factor project, primary screen (AID 1067); conditions: higher = more signal;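 note: measures binding of biotinylated aFGF2 protein to printed compounds on slides; z-score merges feature fluorescence and signal-to-noise across triplicate slides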
# [4] = small molecules captured by biotinylated probe aFGF10 – biochemical, small-molecule microarray, fluorescence 635/667, stem cell growth factor project, primary screen (AID 1071); conditions: higher = more signal;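 note: score merges 667 nm spot intensity and signal to noise from triplicate slides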
# [5] = target: Neurogenic locus notch homolog protein 2 (Homo sapiens) (UniProt Q04721); assay: small molecules binding Notch2 protein – biochemical, small-molecule microarray, 635 nm fluorescence, stem cell growth factors, primary screen (AID 1073); conditions: higher = more signal
# Chain of Neurogenic locus notch homolog protein 2 (Homo sapiens) (Q04721 whole entry, looked up, canonical isoform): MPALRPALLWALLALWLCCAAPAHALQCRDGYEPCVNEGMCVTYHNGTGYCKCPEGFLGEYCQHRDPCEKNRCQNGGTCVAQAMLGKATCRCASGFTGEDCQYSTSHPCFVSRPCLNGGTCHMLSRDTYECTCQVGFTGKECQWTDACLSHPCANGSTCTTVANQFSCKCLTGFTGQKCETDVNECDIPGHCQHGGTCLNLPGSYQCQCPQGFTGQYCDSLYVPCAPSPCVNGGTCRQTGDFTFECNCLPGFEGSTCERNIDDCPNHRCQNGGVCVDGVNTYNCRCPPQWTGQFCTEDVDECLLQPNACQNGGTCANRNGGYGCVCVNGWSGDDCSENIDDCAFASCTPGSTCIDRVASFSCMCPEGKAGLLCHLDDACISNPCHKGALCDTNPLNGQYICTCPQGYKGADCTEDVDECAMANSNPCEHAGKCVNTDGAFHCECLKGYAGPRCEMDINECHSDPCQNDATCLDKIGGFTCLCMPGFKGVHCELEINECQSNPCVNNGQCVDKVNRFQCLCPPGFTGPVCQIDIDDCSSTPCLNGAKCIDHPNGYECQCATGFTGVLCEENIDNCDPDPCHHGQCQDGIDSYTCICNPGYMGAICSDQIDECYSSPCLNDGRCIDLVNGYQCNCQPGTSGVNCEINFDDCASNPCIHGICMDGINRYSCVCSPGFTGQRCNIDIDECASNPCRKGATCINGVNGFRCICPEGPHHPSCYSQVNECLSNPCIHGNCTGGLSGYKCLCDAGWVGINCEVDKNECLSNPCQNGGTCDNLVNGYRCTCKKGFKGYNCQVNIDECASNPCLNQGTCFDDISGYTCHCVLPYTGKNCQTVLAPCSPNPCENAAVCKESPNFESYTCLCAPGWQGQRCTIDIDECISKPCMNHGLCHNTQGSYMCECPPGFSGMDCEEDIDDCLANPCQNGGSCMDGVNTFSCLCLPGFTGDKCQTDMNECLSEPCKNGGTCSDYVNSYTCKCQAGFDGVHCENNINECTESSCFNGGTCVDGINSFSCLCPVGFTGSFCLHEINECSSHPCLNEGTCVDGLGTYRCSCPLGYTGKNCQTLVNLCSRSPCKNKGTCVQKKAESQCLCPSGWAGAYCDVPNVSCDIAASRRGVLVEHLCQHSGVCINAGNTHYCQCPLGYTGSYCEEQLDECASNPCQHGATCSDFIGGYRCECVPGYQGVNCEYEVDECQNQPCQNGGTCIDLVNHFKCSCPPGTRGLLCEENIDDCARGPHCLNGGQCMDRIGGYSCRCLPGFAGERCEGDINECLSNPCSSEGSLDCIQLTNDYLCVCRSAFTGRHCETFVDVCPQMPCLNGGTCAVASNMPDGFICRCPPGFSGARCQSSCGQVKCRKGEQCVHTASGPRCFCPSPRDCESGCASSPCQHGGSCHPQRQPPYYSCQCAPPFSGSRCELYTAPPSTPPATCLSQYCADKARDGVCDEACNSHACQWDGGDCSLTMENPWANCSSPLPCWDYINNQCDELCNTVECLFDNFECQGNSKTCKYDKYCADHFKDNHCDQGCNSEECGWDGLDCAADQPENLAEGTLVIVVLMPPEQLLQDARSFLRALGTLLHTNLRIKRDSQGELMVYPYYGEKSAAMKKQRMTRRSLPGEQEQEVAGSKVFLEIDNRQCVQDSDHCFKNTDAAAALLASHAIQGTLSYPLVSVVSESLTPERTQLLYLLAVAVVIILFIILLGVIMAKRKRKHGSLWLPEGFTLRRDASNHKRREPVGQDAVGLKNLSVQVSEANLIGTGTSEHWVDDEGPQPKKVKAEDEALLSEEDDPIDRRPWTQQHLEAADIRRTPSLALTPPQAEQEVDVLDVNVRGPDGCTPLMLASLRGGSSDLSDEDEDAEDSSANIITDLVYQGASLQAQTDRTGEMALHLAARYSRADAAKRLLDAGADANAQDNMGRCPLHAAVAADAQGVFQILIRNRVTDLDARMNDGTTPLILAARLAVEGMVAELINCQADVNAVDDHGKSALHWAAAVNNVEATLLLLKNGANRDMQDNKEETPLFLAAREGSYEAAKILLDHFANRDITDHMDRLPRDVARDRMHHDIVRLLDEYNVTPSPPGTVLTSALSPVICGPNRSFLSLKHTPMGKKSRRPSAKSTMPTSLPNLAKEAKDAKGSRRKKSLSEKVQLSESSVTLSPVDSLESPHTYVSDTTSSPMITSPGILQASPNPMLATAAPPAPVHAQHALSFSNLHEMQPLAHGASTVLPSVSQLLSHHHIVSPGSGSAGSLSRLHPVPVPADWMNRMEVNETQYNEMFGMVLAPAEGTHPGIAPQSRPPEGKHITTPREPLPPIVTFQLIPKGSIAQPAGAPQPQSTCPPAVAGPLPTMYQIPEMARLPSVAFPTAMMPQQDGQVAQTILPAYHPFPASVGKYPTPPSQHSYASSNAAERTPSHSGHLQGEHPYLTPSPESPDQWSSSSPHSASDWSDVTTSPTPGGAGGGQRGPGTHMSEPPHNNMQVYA
# [6] = target: Pro-neuregulin-1, membrane-bound isoform (Homo sapiens) (UniProt Q02297); assay: small molecules binding neuregulin-1 protein – biochemical, small-molecule microarray, fluorescence 635/667, psychiatric disease protein project, primary screen (AID 1075); conditions: NRG1 binding, 635 nm fluorescence, higher = more signal;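 note: score combines 667 nm spot fluorescence with signal to noise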
# Chain of Pro-neuregulin-1, membrane-bound isoform (Homo sapiens) (Q02297 whole entry, looked up, the tested form may be a part, canonical isoform): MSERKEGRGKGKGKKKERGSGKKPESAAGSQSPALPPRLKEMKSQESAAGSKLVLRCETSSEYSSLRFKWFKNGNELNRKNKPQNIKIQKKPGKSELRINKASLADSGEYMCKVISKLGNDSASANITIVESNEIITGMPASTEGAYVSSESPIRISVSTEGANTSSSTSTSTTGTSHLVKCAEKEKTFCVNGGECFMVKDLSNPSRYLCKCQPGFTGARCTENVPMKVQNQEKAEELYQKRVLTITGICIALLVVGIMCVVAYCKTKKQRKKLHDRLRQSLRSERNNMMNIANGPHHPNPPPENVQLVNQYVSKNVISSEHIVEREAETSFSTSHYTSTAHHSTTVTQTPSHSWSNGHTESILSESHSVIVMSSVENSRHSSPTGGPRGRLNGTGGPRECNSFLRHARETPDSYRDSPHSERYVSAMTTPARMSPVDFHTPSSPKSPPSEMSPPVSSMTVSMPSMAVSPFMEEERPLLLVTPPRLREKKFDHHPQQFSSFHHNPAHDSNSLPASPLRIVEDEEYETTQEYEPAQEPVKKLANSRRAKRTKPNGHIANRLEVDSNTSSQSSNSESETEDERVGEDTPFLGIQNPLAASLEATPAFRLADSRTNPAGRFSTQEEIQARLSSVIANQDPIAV
# [7] = system: Neuregulin-1 EGF-like domain; assay: small molecules binding NRG1 EGF domain – biochemical, small-molecule microarray, 635 nm fluorescence, primary screen (AID 1081); conditions: higher = more signal;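 note: binding of the protein to compounds printed on small-molecule microarray slides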
# [8] = FRG1 expression reporter modulators in myotubes – cell-based, C2C12 myotubes, firefly/Renilla luciferase, luminescence, FRG1 inhibition for FSHD, primary screen (AID 1084); conditions: FRG1 promoter luciferase, higher = more signal, called active from +8 up or from −8 down
# [9] = small molecules captured by biotinylated probe aFST – biochemical, small-molecule microarray, fluorescence 635/667, stem cell growth factor project, primary screen (AID 1086); conditions: higher = more signal;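 note: score merges 667 nm fluorescence with signal-to-noise of each printed compound spot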
# [10] = binders of probe aHhip on microarray, primary screen, stem cell growth factor project, biochemical, small-molecule microarray, fluorescence 635/667 (AID 1087); conditions: higher = more signal;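 note: score merges spot fluorescence at 667nm with spot signal to noise ratio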
# [11] = system: PRMT1 (protein arginine N-methyltransferase 1); assay: small molecules binding arginine methyltransferase PRMT1 – biochemical, small-molecule microarray, 635 nm fluorescence, primary screen (AID 1088); conditions: higher = more signal;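 note: binding of Prmt1 protein to compounds spotted on small-molecule microarray slides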
# [12] = growth effects on S. cerevisiae YJM789 – YJM789 clinical isolate, OD600, 24 h, basal, primary screen (AID 1089); conditions: higher = more signal, called active from +8 up or from −8 down;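 note: growth of clinical yeast isolate S. cerevisiae YJM 789 seeded 1000 cells per well; test concentration not given here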
# [13] = S. pombe growth modifiers, basal conditions – strain 972, OD600, 24 h, no modulator, primary screen (AID 1090);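 note: basal condition with compound alone and no growth modifier present; test concentration not given here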; conditions: S. pombe 972 growth, higher = more signal, called active from +8 up or from −8 down
# [14] = budding yeast growth modifiers under rapamycin – strain BY4716, OD600, 96 h, primary screen (AID 1091); note: test concentration not given here; conditions: S. cerevisiae BY4716 + rapamycin, higher = more signal, called active from +8 up or from −8 down
# [15] = target: Torsin-1A-interacting protein 2 (Homo sapiens) (UniProt Q8NFQ8); assay: small molecules binding lysate-expressed LULL1 – cell lysate, human LULL1 lysate, 635/667 nm fluorescence, primary screen (AID 1092); conditions: small-molecule microarray, hLULL1 lysate binding, 635 nm fluorescence; higher = more signal;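 note: probe is lysate of COS7 cells overexpressing human LULL1; score merges per-feature 667 nm fluorescence with signal-to-noise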
# Chain of Torsin-1A-interacting protein 2 (Homo sapiens) (Q8NFQ8 whole entry, looked up): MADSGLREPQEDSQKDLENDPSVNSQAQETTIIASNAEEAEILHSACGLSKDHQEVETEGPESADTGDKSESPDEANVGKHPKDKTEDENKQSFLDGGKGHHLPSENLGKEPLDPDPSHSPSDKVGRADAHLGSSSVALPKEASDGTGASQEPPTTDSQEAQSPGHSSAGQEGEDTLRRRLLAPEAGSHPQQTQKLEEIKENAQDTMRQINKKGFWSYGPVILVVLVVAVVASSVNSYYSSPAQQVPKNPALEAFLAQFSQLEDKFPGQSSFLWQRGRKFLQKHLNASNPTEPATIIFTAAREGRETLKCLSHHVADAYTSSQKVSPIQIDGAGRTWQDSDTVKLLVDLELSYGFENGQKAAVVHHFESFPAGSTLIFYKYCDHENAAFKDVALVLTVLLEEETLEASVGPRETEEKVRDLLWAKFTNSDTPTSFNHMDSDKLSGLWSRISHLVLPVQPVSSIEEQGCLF
# [16] = optical density change of DRC41 E. coli – strain DRC41, OD650, 24 h, E. coli filamentation project, primary screen (AID 1093);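 note: MC1000 strain lacking acrAB efflux and sulA so SOS filamentation is blocked; test concentration not given here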; conditions: E. coli DRC41 growth, higher = more signal, called active from +8 up or from −8 down
# [17] = probe aLefty2 binding to arrayed compounds – biochemical, biotinylated probe, 635/667 nm fluorescence, primary screen (AID 1094); conditions: small-molecule microarray, higher = more signal;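 note: score merges spot fluorescence near 667 nm with spot signal-to-noise ratio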
# [18] = system: Noggin (protein binding on small-molecule microarray); assay: small molecules binding Noggin protein – biochemical, 635/667 nm fluorescence, primary screen (AID 1095); conditions: 635 nm fluorescence, higher = more signal;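 note: score merges 667 nm feature fluorescence with signal to noise over triplicate slides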
# [19] = target: Neurogenic locus notch homolog protein 3 (Homo sapiens) (UniProt Q9UM47); assay: small molecules binding NOTCH3 protein – biochemical, 635/667 nm fluorescence, primary screen (AID 1096); conditions: small-molecule microarray, 635 nm fluorescence, higher = more signal
# [20] = probe aEGFR binding to arrayed compounds – biochemical, biotinylated probe, 635/667 nm fluorescence, primary screen (AID 1097); conditions: small-molecule microarray, higher = more signal;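 note: probe is a biotinylated anti-EGFR antibody binding compounds printed on slides; score combines fluorescence near 667 nm and signal to noise of each spot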
SMILES,composite z-score [1],composite z-score [2],composite z-score [3],composite z-score [4],composite z-score [5],composite z-score [6],composite z-score [7],z-score [8],composite z-score [9],composite z-score [10],composite z-score [11],z-score [12],z-score [13],z-score [14],composite z-score [15],z-score [16],composite z-score [17],composite z-score [18],composite z-score [19],composite z-score [20]
COC(=O)C1=C(C)N(Cc2ccccc2)c2c(C(=O)OC)c(C(=O)OC)c(C(=O)OC)c(=O)n2[C@@H]1c1ccccc1,-0.274,0.657,-0.0181,0.282,0.898,0.289,0.721,0.365 (inactive),0.224,-0.0994,0.269,-0.677 (inactive),-1.75 (inactive),-0.389 (inactive),0.309,0.535 (inactive),-0.195,0.433,0.699,-0.065
CC1=C([C@H](O)CCc2ccccc2)[C@H](CO)[C@@H]2C(=O)N(Cc3ccccc3)C(=O)[C@@H]2C1,-0.183,0.0897,0.0137,0.216,0.585,0.181,-0.107,-0.69 (inactive),0.0747,-0.174,-0.262,-0.466 (inactive),-1.41 (inactive),-0.873 (inactive),-0.2,1.72 (inactive),0.0769,0.932,0.497,-0.085
C#CCCCON=C1C[C@@H](O)[C@@H](O)[C@@H]2[C@@H]3C(=O)N(Cc4ccc5c(c4)OCO5)C(=O)[C@@H]3CC[C@@H]12,-0.158,-0.022,-0.0684,0.456,0.204,0.166,0.562,-0.177 (inactive),0.351,0.0695,0.652,0.755 (inactive),0.783 (inactive),0.271 (inactive),0.852,0.105 (inactive),-0.0367,-0.0201,0.0568,-0.0389
CN1C(=O)C2C=CC(C(O)c3ccc(N(C)C)cc3)N(Nc3ccc([N+](=O)[O-])cc3[N+](=O)[O-])C2C1=O (stereo not given),1.56,0.989,0.126,0.739,1.6,1.25,1.31,2 (inactive),1.29,-0.0296,1.1,0.0069 (inactive),-0.0787 (inactive),-0.183 (inactive),2.77,-0.465 (inactive),0.452,0.0496,1.1,0.335
C=C(CCCC)/C(=C/C[C@@H](OC(=O)c1ccncc1)c1cccc(OCCO)c1)c1cc(C(=O)OC)ccc1OC,-0.0606,0.522,0.0211,0.291,0.535,1.38,1.26,9.67 (active),0.223,0.0722,1.36,0.526 (inactive),-1.17 (inactive),0.289 (inactive),0.48,1.27 (inactive),-0.0102,1.37,1.04,0.0376
CCCC[C@@H]1C[C@H]1[C@@H](NC(=O)c1cccs1)c1ccc(Cl)cc1,0.521,-0.6,-0.141,-0.543,-1.45,-0.273,-0.669,0.902 (inactive),-0.531,-0.0003,-0.117,-0.0596 (inactive),0.806 (inactive),0.413 (inactive),0.795,-1 (inactive),-0.168,-1.69,-1.73,-0.288
C=CC[C@@]1(C(=O)NCC(O)CO)N=C(c2ccc(OCCCO)cc2)O[C@@H]1c1ccccc1CN=[N+]=[N-] (stereo not given in full),0.325,0.674,-0.11,-0.355,0.13,1.79,1.23,-2.68 (inactive),0.966,-0.236,1.18,-0.785 (inactive),-1.42 (inactive),-1.04 (inactive),3.84,1.52 (inactive),-0.147,-0.265,-0.216,-0.152
CO[C@H]1COC(=O)[C@@H](OCc2ccccc2)C=C[C@H](C)[C@@H](OC)COC(=O)[C@H](OCc2ccccc2)C=C[C@@H]1C,-0.617,-0.144,-0.136,-0.205,-0.893,-0.93,-0.669,-0.23 (inactive),-0.0171,-0.353,-0.374,-2.92 (inactive),-2.88 (inactive),-0.495 (inactive),-0.233,-0.255 (inactive),-0.462,0.816,-0.472,-0.188
Cc1ccc(S[C@]2(C(=O)NCCCN(C)C)CC(=O)N(C3CCCCC3)[C@@H]2c2ccc(CO)cc2I)cc1,1.93,-0.697,-0.113,-0.546,-0.197,0.266,0.942,-1.31 (inactive),0.235,-0.0645,-0.167,0.782 (inactive),-8.01 (active),-0.417 (inactive),1.81,-0.455 (inactive),0.213,-0.553,-0.742,-0.257
O=C(NCC(O)CO)[C@]1(Cc2ccccc2)N=C(c2ccc(OCCCO)cc2)O[C@@H]1c1ccccc1 (stereo not given in full),1.09,2.15,-0.104,-0.512,0.271,0.951,0.868,-1.63 (inactive),0.864,0.189,1.26,-1 (inactive),-1.56 (inactive),-1.81 (inactive),3.43,0.897 (inactive),0.595,-0.574,-0.0954,0.107
CCCC=C(CCC)[C@@H](NS(=O)(=O)c1ccc(C(F)(F)F)cc1)c1ccc(-c2ccccc2)cc1,0.357,0.0864,0.0407,0.309,1.5,0.801,1.02,-0.001 (inactive),1.38,2.14,1.09,0.251 (inactive),-3.21 (inactive),-0.1 (inactive),3,-0.39 (inactive),0.0491,0.77,0.762,-0.013
CC(=O)NCCCC[C@@H]1NC(=O)[C@@H]2C[C@H](C(=O)NCCCCCNC(=O)CS)[C@H](c3ccc(O)cc3)N2C1=O,0.123,-0.383,-0.226,-1.38,-0.83,0.0942,1.15,-1.14 (inactive),-0.735,-0.388,0.483,-2.05 (inactive),-1.83 (inactive),-1.55 (inactive),-0.0471,2.99 (inactive),-0.149,1.11,0.108,-0.212
CO[C@H]1O[C@H](CO)[C@@H](OC(=O)Nc2ccc(Oc3ccccc3)cc2)[C@H](OC(=O)Nc2ccccc2-c2ccccc2)[C@H]1OC(=O)Nc1ccccc1-c1ccccc1,-0.448,0.44,0.104,1.04,1.51,1.52,1.35,-0.441 (inactive),0.33,-0.0672,1.54,3.07 (inactive),1.84 (inactive),0.792 (inactive),3.28,2.45 (inactive),0.218,1.23,1.06,0.242
C=C(C(=O)CC[C@H](OC(=O)c1ccccc1-c1ccccc1C(=O)O)c1ccc(CO)o1)C(C)C,-0.547,-0.113,-0.0974,0.959,-0.0673,1.25,1.33,0.112 (inactive),0.0357,-0.0645,1.33,1.44 (inactive),-0.197 (inactive),0.782 (inactive),0.662,-0.309 (inactive),-0.19,1.67,0.951,-0.101
COc1ccc(C(O)C2C=CC3C(=O)N(C)C(=O)C3N2N2CCCCC2)cc1OCc1ccccc1 (stereo not given),0.556,-0.599,-0.0135,0.49,1.57,1.52,1.27,0.451 (inactive),0.994,0.232,0.922,0.371 (inactive),-0.0814 (inactive),1.01 (inactive),2.73,-1.23 (inactive),0.491,-0.171,1.12,0.0787
CC(C)(C)OC(=O)CC[C@]1(C(=O)NCCN2CCOCC2)N=C(c2ccc(OCCCO)cc2)O[C@H]1c1ccccc1CN=[N+]=[N-],0.182,1.16,0.0402,0.07,1.24,1.73,1.42,2.72 (inactive),0.278,-0.0672,0.82,-1.29 (inactive),-0.981 (inactive),-1.35 (inactive),3.06,1.71 (inactive),-0.0384,-0.541,0.343,0.0074
C=CCC(OC(C)=O)[C@@H]1[C@@H](N(Cc2cccc3ccccc23)C(=O)Cc2ccc(F)cc2)c2cc(OCCCO)ccc2N1C(=O)Cc1ccc2ccccc2c1 (stereo not given in full),-0.154,0.154,-0.0503,-0.169,-0.241,-0.58,-0.607,-1.32 (inactive),-0.299,-0.167,0.204,-0.167 (inactive),1.1 (inactive),-0.276 (inactive),0.594,0.348 (inactive),-0.0197,-0.594,-0.0809,-0.121
CO[C@@H]1COC(=O)CC=C[C@H](C)COC(=O)[C@H](Cc2ccccc2)NC(=O)CC=C[C@H]1C,-1.68,1.69,-0.265,-0.416,-1.04,-0.409,0.517,-0.533 (inactive),-0.515,-0.179,1.48,-0.346 (inactive),-0.867 (inactive),-1.61 (inactive),-0.844,-0.0298 (inactive),-0.399,1.6,0.202,-0.0773
CC(C)[Si](OCCCNS(=O)(=O)c1ccc(Br)cc1)(C(C)C)C(C)C,-0.491,0.231,-0.0529,0.962,1.43,0.344,0.468,-3.13 (inactive),0.623,-0.0645,0.807,-4.21 (inactive),-3.02 (inactive),-1.86 (inactive),0.716,3.1 (inactive),0.0278,0.578,1.11,0.0298
Cc1ccc(N2C(=O)c3ccccc3[C@@H](C(=O)NCc3ccccc3)[C@@H]2c2ccc(CO)cc2)nc1,0.462,0.205,-0.128,-0.741,-0.272,-0.161,0.908,-0.702 (inactive),0.174,0.0807,-0.363,0.938 (inactive),-0.242 (inactive),0.76 (inactive),1.39,1.29 (inactive),0.306,0.0163,-0.763,-0.166
